Among the data in PubChem BioAssay AID2284191 (EPA ToxCast) are AC50 values, retold here.

A word on the AC50: it is the concentration at which the activity in the assay is half-maximal.

SMILES strings stand for the structures. Activity calls are given as the source filed them. The calls were made as follows: active = hit-call score of the fitted dose curve at least 0.9, where 1 is the maximum; inactive = score below 0.9.

The target of the assay is human Serotonin Receptor 5-HT5A Agonism, HTR5A (gene 3361) (UniProt P47898). As to the kind of experiment: ERF_FR_GPCR_hHTR5A: Eurofins (ERF) G Protein-Coupled Receptor (GPCR) Radioligand Binding LeadHunter Assay for human Serotonin Receptor 5-HT5A Agonism. As to the method: ERF_FR_GPCR_hHTR5A is a biochemical, single-readout assay that uses extracted gene-proteins in a cell-free assay. Measurements were taken 2 hour after chemical dosing in a 96-well plate. See 5-HT5A Human Serotonin GPCR Binding (Agonist Radioligand) Assay, Cerep.ERF_FR_GPCR_hHTR5A is an assay component calculated from the ERF_FR_GPCR_hHTR5A assay. It is designed to measure radioligand binding using a type of binding reporter as detected by scintillation counting with radiometry technology.Data from the assay component ERF_FR_GPCR_hHTR5A was analyzed at the assay endpoint, ERF_FR_GPCR_hHTR5A, in the positive analysis fitting direction relative to DMSO as the negative control and baseline of activity. Using a type of binding reporter, gain-of-signal activity can be used to understand changes in binding as they relate to gene HTR5A. To generalize the intended target to other relatable targets, this assay endpoint is annotated to the gpcr intended target family, where the subfamily is serotonin.
human Serotonin Receptor 5-HT5A Agonism, HTR5A (gene 3361), sequence (P47898 whole entry, looked up): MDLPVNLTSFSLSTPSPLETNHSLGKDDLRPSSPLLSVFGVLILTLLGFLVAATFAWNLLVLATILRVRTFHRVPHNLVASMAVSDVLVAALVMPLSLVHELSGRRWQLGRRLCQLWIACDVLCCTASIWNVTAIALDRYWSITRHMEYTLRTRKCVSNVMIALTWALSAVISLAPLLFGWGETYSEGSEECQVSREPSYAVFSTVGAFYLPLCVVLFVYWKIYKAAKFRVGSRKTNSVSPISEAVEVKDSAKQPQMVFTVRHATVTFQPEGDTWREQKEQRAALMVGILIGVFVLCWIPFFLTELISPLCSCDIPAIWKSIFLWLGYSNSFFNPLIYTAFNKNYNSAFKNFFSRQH
Human cells are incubated for 120 minutes at 37 C with [3H]LSD ligand (1.5 nM) and serotonin as control inhibitor. Test Sample Requirements: Minimum for 1) Screen: 60 ul of 10 mM stock -OR- 1 mg (pre-weighed) for 10 uM final testing. 2) Dose Response: 90 ul of 10 mM stock -OR- 1 mg (pre-weighed) for a top concentration at 10 uM.
In the case of `O=C(/C=C/c1ccc(O)cc1)CC(=O)/C=C/c1ccc(O)cc1`, the AC50 is 1680 nM (active).
